Test results as given in article PMC4336329 (PLoS ONE, 2015).
The whole screen tested about 310,000 compounds, of which about 14,000 (4.5%) showed an effect of 50% or more. The effect is printed as a negative number. The full list was thinned out, with strong results kept by preference.

These molecules were tested against human ether-à-go-go-related gene (hERG) potassium channel (human, UniProt Q12809) (assay: primary screen, population patch clamp on CHO cells stably expressing hERG; higher = less effect of the substance).
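Note: peak tail current of the secondary pulse compared with the same well before compound.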

Sequence of human ether-à-go-go-related gene (hERG) potassium channel (Q12809 whole entry, looked up): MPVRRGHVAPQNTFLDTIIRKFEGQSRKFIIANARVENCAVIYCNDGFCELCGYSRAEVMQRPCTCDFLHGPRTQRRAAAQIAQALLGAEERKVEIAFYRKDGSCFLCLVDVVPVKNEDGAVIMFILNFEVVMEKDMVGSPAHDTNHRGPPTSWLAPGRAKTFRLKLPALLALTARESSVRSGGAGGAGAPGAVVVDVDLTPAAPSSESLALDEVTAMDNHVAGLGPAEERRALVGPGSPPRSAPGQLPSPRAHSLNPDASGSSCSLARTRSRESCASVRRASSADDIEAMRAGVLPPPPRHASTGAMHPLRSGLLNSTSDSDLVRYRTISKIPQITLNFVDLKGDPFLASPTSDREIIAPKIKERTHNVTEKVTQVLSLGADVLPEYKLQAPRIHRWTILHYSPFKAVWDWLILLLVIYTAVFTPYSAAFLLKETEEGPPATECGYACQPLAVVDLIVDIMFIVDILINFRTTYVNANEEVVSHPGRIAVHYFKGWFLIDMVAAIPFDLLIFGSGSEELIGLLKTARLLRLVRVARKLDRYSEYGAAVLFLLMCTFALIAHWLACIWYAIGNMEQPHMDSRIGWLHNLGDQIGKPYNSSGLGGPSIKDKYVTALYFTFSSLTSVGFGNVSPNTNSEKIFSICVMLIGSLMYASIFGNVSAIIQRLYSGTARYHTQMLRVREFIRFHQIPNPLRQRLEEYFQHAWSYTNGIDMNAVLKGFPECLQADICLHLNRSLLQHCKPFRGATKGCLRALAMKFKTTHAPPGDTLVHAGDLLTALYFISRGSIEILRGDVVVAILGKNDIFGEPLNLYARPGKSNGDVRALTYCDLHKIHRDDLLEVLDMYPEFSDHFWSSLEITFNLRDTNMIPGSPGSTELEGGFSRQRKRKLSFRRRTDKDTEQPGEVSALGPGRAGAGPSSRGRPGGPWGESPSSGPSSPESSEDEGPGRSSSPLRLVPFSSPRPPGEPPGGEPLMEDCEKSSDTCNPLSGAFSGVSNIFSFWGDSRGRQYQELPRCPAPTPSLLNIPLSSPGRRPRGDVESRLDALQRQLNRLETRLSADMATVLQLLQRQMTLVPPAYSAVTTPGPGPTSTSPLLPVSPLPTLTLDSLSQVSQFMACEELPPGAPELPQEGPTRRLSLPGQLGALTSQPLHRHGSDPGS

Structure (SMILES)	hERG current change (%, negative = inhibition) at 10uM [%]
O=C(CCc1ccncc1)N1CCCC(Nc2ccc(F)cc2)C1 (centres unmarked)	-13.9
O=C(CSc1c(Cl)cccc1Cl)N1CCC(c2nc3ccccc3s2)CC1	-0.729
CS(=O)(=O)N1CCCC(C(=O)NCc2ccc(F)cc2Cl)C1 (centres unmarked)	2.22
CCOC(=O)C1(CCc2ccccc2)CCN(C(=O)CN2CCOC2=O)CC1	14.6
CCCCN(CCCC)CCNC(=O)CN1C(=O)COc2ccc(S(=O)(=O)N3CCC(C)CC3)cc21	-66.5
O=C(c1n[nH]c(=O)c2ccccc12)N1CCN(Cc2ccc3c(c2)OCO3)CC1	2.15
COc1ccccc1N1CCN(C2CCCN(Cc3c(F)cccc3F)C2)CC1 (centres unmarked)	-16.3
COc1ccc(CCNC(=O)COC(=O)COc2ccc(Cl)cc2)cc1OC	7.05
COc1ccc(S(=O)(=O)N2CCc3ccccc32)cc1C(=O)N1CCN(C=O)CC1	-2.51
COc1ccccc1NC(=O)C(C)NS(=O)(=O)c1ccc(Cl)cc1 (centres unmarked)	-0.716
O=C(c1ccc(CN2CCOCC2)cc1)N1CCN(c2ccccc2F)CC1	-3.33
CCN(CC)CCOC(=O)c1ccc(NC(=O)CCNC(=O)Cn2ccc3ccccc3c2=O)cc1	11.8
CCCSc1nnc2n(-c3ccccc3OC)c(=O)c3c4c(sc3n12)CCC4	-56.8
O=C(/C=C/c1ccc(F)cc1)N1CCCN(C(=O)/C=C/c2ccc(F)cc2)CC1	-75.6
CCOC(=O)N1CCN(CCC(=O)Nc2ccc(C)cc2)CC1	4.65
COc1ccc(CCNC(=O)c2c(O)c3ccccc3n(C)c2=O)cc1	-12.1
CCCCN(CCCC)CCNC(=O)c1cn(CC)c2ccc(S(=O)(=O)N3CCc4ccccc4C3)cc2c1=O	-78.8
CCOCCCNC(=O)c1cc(Sc2nnc(C)s2)nc2ccccc12	-2.23
CC1CCN(CCc2nc3cc(NC(=O)Nc4ccccc4)ccc3n2C)CC1	-44.4
COc1cccc(-c2csc(N3CCN(Cc4ccccc4)CC3)n2)c1	0.166
CC1(C)Cc2c(sc3c2C(=O)N(c2ccccc2)C2=NCCCN23)CO1	3.7
CC(C)CCN1CCN(Cc2ccc3nsnc3c2)CC1CCO (centres unmarked)	-42.6
COCCn1c(C(C)C)nc2ccccc21	4.45
Cc1cccc(N(C(=O)c2csnn2)C(C(=O)NCc2ccccc2)c2cccs2)c1 (centres unmarked)	-9.49

Structure (SMILES)	hERG current change (%, negative = inhibition) at 10uM [%]
O=C(NCC1CCCN(Cc2cccc(OCCO)c2)C1)c1ccc(F)cc1 (centres unmarked)	-16.3
Cc1c(/C=N/n2cnnc2)c2ccccc2n1C	1.25
CC(C)=CCN1CCN(Cc2cn(C(C)C)c3ccccc23)CC1CCO (centres unmarked)	-10.5
O=C(c1cccc(C(F)(F)F)c1)N1CCN(CCc2ccccc2)CC1	-47.8
COC(=O)CCC(=O)OC1(C)C(=O)C2=CN(CC3CC3)C(c3ccc(OC)cc3)=CC2=C(Br)C1=O (centres unmarked)	4.74
COc1ccc(NC(=O)CCCc2ccc(OC)c(C)c2)cc1	3.93
Nc1nc2n(n1)C(c1c(F)cccc1Cl)CC(c1ccc(F)cc1)N2 (centres unmarked)	-62.4
Nn1c(SC/C=C/c2ccccc2)nnc1-c1cccnc1	23.4
CC(=O)c1ccc(OCC(=O)N(C)CC(=O)Nc2ccc(N3CCOCC3)cc2)cc1	9.61
CCCNC(=O)N1[C@H]2CC[C@@H]1C(C(=O)OC)=C(c1ccc(F)cc1OCc1ccccc1)C2	-23.3
O=C(CCS(=O)(=O)c1ccc(Br)cc1)N1CCN(c2ccc(Cl)cc2)CC1	-9.11
CC1CC(C)CN(CCCNC(=O)CN2C(=O)c3cccnc3Oc3ccc(Cl)cc32)C1 (centres unmarked)	-30.7
CCOC(=O)c1sc(NC(=O)C(CC)Sc2nnc3c4ccccc4n(CC)c3n2)nc1C (centres unmarked)	-59.4
COc1ccc(C2=NS(=O)(=O)N(C)C(C(=O)NCc3ccco3)=C2)cc1OC	-48.9
Cn1c(CC(=O)Nc2ccccc2F)nnc1SCC(=O)NC1CCCC1	11
CCN1CCN(CCNC(=O)c2ccc3c(c2)N(Cc2ccc(F)cc2)C(=O)/C(=C/c2ccccc2)S3)CC1	-42.7
Fc1ccc(-c2nnc3ccc(N4CCCC4)nn23)cc1	5.51
COc1ccccc1NS(=O)(=O)c1cccc(C(=O)NCC(c2ccccc2OC)N2CCCC2)c1 (centres unmarked)	-12.9
Cl.c1ccc(OCCOCCN2CCc3ccccc3C2)cc1	-42.8
COc1ccc(NC(=S)N2CCC(Cc3ccccc3)CC2)cc1OC	-45.3
CCOc1cc(CN2CCc3c([nH]c4ccccc34)C2)ccc1OC	-19
Cc1[nH]c(=O)[nH]c1C(=O)CCCCC(=O)O	-57.7
CCOC(=O)c1c(C)[nH]c(C)c1C(=O)COC(=O)c1nc2nccc(C)n2n1	24.8
CCn1c(CCNC(=O)c2ccc(Cl)c(Cl)c2)nnc1SCCOc1ccc(OC)cc1	-8.77

Structure (SMILES)	hERG current change (%, negative = inhibition) at 10uM [%]
N#CCCN1CCN(C2=NC(=O)/C(=C\c3cccs3)S2)CC1	-52.4
COc1ccc(-n2c(=O)[nH]cc(C(=O)N3CCc4ccccc43)c2=O)cc1	16.2
Cc1ccccc1S(=O)(=O)Cc1ccc(C(=O)NCCc2ccccc2)o1	-30.6
O=C(CSCC(=O)NCc1ccco1)NCc1ccco1	-66
COc1cccc(/C=N/Nc2ncc(C(F)(F)F)cc2Cl)c1O	36.1
COc1ccccc1N1CCN(Cc2ccc(C(=O)O)cc2)CC1	14.4
CCN(CCC(=O)Nc1ccc(Br)c(C)c1)Cc1ccccc1.Cl	-36.8
CC(C)NC(=O)CN1C(=O)CSc2ccc(S(=O)(=O)N3CCCC3)cc21	15.6
N#Cc1ccc(NC(=O)N2CCC(c3nc4c(nnn4Cc4cccc(Cl)c4)c(=O)[nH]3)CC2)cc1	3.5
Cc1oc2c(CN3CCCCC3C)c(O)ccc2c(=O)c1-c1ccc(Br)cc1 (centres unmarked)	-50.9
CC1CN(C(=O)/C=C/c2ccc3c(c2)OCO3)CC(C)O1 (centres unmarked)	-21
Cc1ccc(NC(=O)C2CCCN(C(=O)c3ccc(Cl)cc3)C2)c(C)c1 (centres unmarked)	-59
C[C@@H](C(=O)NC1CCN(Cc2ccccc2)CC1)N1C(=O)N2CCc3c([nH]c4ccccc34)[C@@]2(C)C1=O	-77.8
O=C(CN1CCN(Cc2ccccc2)CC1)Nc1cccc(Br)c1	-51.7
Cc1nc(N2CCN(c3ccccn3)CC2)c2c(C)c(C(=O)Nc3ccc(F)c(Cl)c3)sc2n1	14.2
Cc1cccn2c(=O)nc(SCC(=O)N3CCOCC3)nc12	9.72
Cc1ccccc1C(=O)c1cccn1CC(=O)NCC(C)c1ccccc1 (centres unmarked)	-20.3
COc1cccc(S(=O)(=O)N2CCN(c3ccccc3F)CC2)c1	-6.35
CC(C)(C)c1ccc(S(=O)(=O)Nc2ccc(C(=O)N3CCCC3)cc2)cc1	-61.9
COc1ccccc1NC(=O)CCCCC(=O)Nc1ccccc1OC	7.88
Cc1c(C(=O)NCCSCc2ccc(F)cc2)cnn1-c1ccc(Cl)cc1	-34.6
COc1ccc2cc(CN(C(=O)Nc3ccccc3)C3CCCC3)c(=O)[nH]c2c1	-60.5
O=C(CN(Cc1ccc(Br)cc1)S(=O)(=O)c1ccccc1)NCc1cccnc1	-17.2
Cn1c(=O)c2c(SCC(N)=O)nc(CC(C)(C)C)nc2n(C)c1=O	-10.5

Structure (SMILES)	hERG current change (%, negative = inhibition) at 10uM [%]
CC(C(=O)NCc1ccccn1)c1ccc([N+](=O)[O-])cc1 (centres unmarked)	-49.5
COc1ccccc1-n1ccnc(SCC(=O)NCc2ccccc2Cl)c1=O	8.39
CCC(=O)N1CCN(c2nc(-c3ccc(Cl)cc3)cs2)CC1	-25
COc1ccc(-c2c(C#Cc3ccsc3)c3ccccc3n2C)cc1	-6.31
CCOC(=O)C1(Cc2cccc(OC)c2)CCN(C2CCOCC2)CC1	-68.7
COCCn1nnnc1C(C(C)C)N(Cc1cccnc1)Cc1cc2cc(OC)ccc2[nH]c1=O (centres unmarked)	-29.3
Cc1ccccc1Nc1nc(-c2sc(NC(=O)c3ccco3)nc2C)cs1	23.6
COC(=O)C(C)n1cnc2c(nnn2Cc2ccc(Cl)cc2)c1=O (centres unmarked)	-16.4
CCOc1ccccc1N1CCN(Cc2cc3c(cc2[N+](=O)[O-])OCO3)CC1	-20.6
CC(=O)Nc1ccc(SC[C@H](Cc2ccccc2)N2CCN(CCc3ccccc3)CCC2=O)cc1	-55.9
Cc1ccc(C)c(C(=O)Nc2nc3ccccc3[nH]2)c1	25.9
Nc1nnc(SCCCC(=O)c2ccc(Br)cc2)s1	26.5
CCSc1nnc2n1C(C)(C)Cc1ccccc1-2	0.0135
COc1ccc(OCCCNCCc2ccccc2)cc1.O=C(O)C(=O)O	-57
CCCCN(C)C(=O)C1CCN(Cc2ccccn2)CC1.O=C(O)C(=O)O	-4.27
Cc1cc(OCCOCCN2CCCC2)ccc1C(C)C	-53.9
CC1Cc2ccccc2N1S(=O)(=O)c1cccc(C(=O)NC2CC2)c1 (centres unmarked)	-40
O=C(NCCO)Nc1ccc2nsnc2c1	-5.93
CCCC(=O)n1nc(-c2cccnc2)nc1N	-27.1
CCN(CC)c1ccc(/C=N/NC(=O)Cc2cccs2)cc1	-16.6
O=C(Nc1cccc(Cl)c1N1CCOCC1)c1cccs1	-23.5
COc1cccc(CN2CCCC(CNC(=O)c3ccc(F)cc3)C2)c1OC (centres unmarked)	-49.1
CCCCOC(=O)c1sc2nc(N3CCOCC3)c3c(c2c1N)CC(C)(C)OC3	9.29
